Assay results reported in PubChem BioAssay AID492956 (The Scripps Research Institute Molecular Screening Center, 2010).
The whole screen tested about 340,000 compounds, of which about 3,300 (0.97%) were called active.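 The calls were made as follows: active = inhibition above the mean over all tested compounds plus 3 SD (cut at about 30% in these data); inactive = the rest.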 The sample as a whole holds a higher share of actives than the screen did.

These compounds were tested against Platelet-activating factor acetylhydrolase 2, cytoplasmic (Homo sapiens) (UniProt Q99487) (assay: inhibition of cytoplasmic PAF acetylhydrolase 2 – biochemical, fluorescence polarization, human, primary screen (AID 492956;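 also: inhibitors block probe labeling of enzyme so polarization drops; 0% = enzyme with DMSO and 100% = wells lacking PAFAH2 protein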)). Settings: recombinant PAFAH2, FP-rhodamine activity probe, at 3.39 µM, active compounds read high.

inhibition, inactive:
COc1ccc(F)cc1C(=O)COC(=O)c1n[nH]c(=O)c2ccccc12 0.13%, O=c1ccc2cc(S(=O)(=O)N3CCN(c4ccccc4)CC3)ccc2o1 -3.62%, Cc1nnc(NC(=O)CSc2nccn2-c2cccc(C)c2C)s1 6.92%, CN=C(Nc1cccc(S(=O)(=O)N2CCOCC2)c1)c1ccccc1 0.65%, Cc1cccc(C(=O)OCC(=O)Nc2sc3c(c2C#N)CCC3)c1 3.15%, Cc1ccc(Cl)cc1NC(=O)COC(=O)CC(C)(C)C 6.71%, Cc1ccc(S(=O)(=O)N(C)CC(=O)OCC(=O)Nc2ccccc2)cc1 0.35%, N=C1C(c2nc3ccccc3s2)=C(O)CN1NC(=O)c1ccc([N+](=O)[O-])cc1 8.9%, Cn1cccc1C(=O)OCC(=O)NCCc1ccccc1 12.9%, COc1cccc(NC(=O)COc2cc(C)cc3oc(=O)cc(C)c23)c1 -3.3%, COc1cc(NC(=S)NCCSc2ccc(C)cc2)cc(OC)c1 5.74%, COc1ccc(S(=O)(=O)N2CN(CCc3ccc(OC)c(OC)c3)c3nc4ccccc4nc32)cc1 8.38%, CC1=NC2(CCCc3c2no[n+]3[O-])N(O)C1(C)C (centres undefined) -4.68%, COc1ccc(C(=O)COC(=O)c2ccc([N+](=O)[O-])s2)cc1OC 18.3%, CSc1ccc(S(=O)(=O)N2CCC(C(=O)NCc3ccncc3)CC2)cc1 0.67%, O=C(Cc1ccc([N+](=O)[O-])cc1)Nc1ccc(C(=O)N2CCOCC2)cc1 1.43%, COc1ccc(N(C(=O)c2cccnc2)S(=O)(=O)c2ccc(OC)c(OC)c2)cc1 -3.27%, COc1ccc(Cc2n[nH]c(=S)n2NC(=O)Nc2ccc(C)cc2)cc1 -2.45%, C=CCNc1nnc(SCC(=O)N2CCCCC2)c2ccccc12 -3.63%, C#CC(C)(C)NC(=O)c1cnc(-c2ccccc2)nc1-c1ccccc1 -1.01%, CCc1ccc(C2C(C#N)=C(N)N(N3CCOCC3)C3=C2C(=O)CC(C)(C)C3)s1 (centres undefined) 0.28%, NC[C@H](Cc1ccccc1)NCCc1cc(C(F)(F)F)cc(C(F)(F)F)c1 -1.16%, CC(=O)Nc1ccc(Nc2c([N+](=O)[O-])cc(S(C)(=O)=O)cc2[N+](=O)[O-])cc1 3.4%, OCC[C@H]1C[C@H](O)[C@@H](O)[C@]2(Cc3ccccc3CO2)O1 8.82%, CCOC(=O)c1oc2c(CN3CCN(CCO)CC3)c(O)c(CC)cc2c(=O)c1-c1nc2ccccc2s1 -4.68%, COc1cccc(NC(=O)COC(=O)CCOc2ccccc2OC)c1 3.71%, Cc1ccc(C(=O)NCC(=O)OCC(=O)NC2CCCCCCC2)cc1 -6.95%, C/C=C/C(=O)OCC(=O)Nc1ccc(F)cc1Cl 26%, O=C(OCC(=O)N1CCN(C(=O)c2ccco2)CC1)c1ccccc1Cc1ccccc1 10.9%, COc1ccc(CNC(=O)[C@@H]2CC=C[C@@H]3CCN(C4CC4)C(=O)[C@@H]32)cc1 -6.96%, CCn1c(SCC(=O)N/N=C/c2ccncc2)nc2ccccc21 14.4%, CC(C)(C)OC(=O)C[C@@H]1C/C=C\C[C@H](CC(=O)N[C@@H](CO)Cc2ccccc2)C(=O)N[C@H](Cc2ccccc2)COC1=O -5.38%, Cc1ccc2c(c1)C1CN(C)CCC1N2S(=O)(=O)c1cccc(F)c1 (centres undefined) 4.06%, CC1(C)C2CCC1(CS(=O)(=O)NCCc1c[nH]c3ccccc13)C(=O)C2 (centres undefined) 4.84%, O=C(Nc1ccc(F)cc1)c1cccnc1N1CCOCC1 -2.86%, CNN/C(N=Cc1ccc([N+](=O)[O-])s1)=N\S(=O)(=O)c1cc(C)c(Cl)cc1SCc1ccccc1 5.01%, CCN(C(=O)COC(=O)c1sccc1C)c1c(N)n(Cc2ccccc2)c(=O)[nH]c1=O -2.58%, O=C(Nc1nc(-c2ccco2)c(-c2ccco2)s1)c1ccco1 22.9%, O=C(COc1ccc(Cl)cc1)Nc1ccc2c(c1)OCO2 -4.53%, Cc1cc(C)cc(C(=O)NC(=S)Nc2ccc3[nH]c(=O)[nH]c3c2)c1 -14%, COc1ccc(OC)c(-c2csc(-c3cccs3)n2)c1 5.06%, O=C(C1CCN(Cc2ccc(Cl)cc2)CC1)N1CCN(Cc2ccc3c(c2)OCO3)CC1 2.96%, CCCc1cc(=O)n2[nH]c(C)c(-c3ccc(Cl)cc3)c2n1 4.35%, Cc1ccc(/C=N/NC(=O)Cn2ccc(C(F)(F)F)n2)o1 -1.08%, CCOc1ncccc1C(=O)OCC(=O)NC1CC1 15.7%, NC(=O)C1CCN(C(=O)c2ccc3c(=O)n(Cc4cccc(Br)c4)c(=S)[nH]c3c2)CC1 1.48%

inhibition, active:
Cc1ccsc1C(=O)OCC(=O)Nc1cccc(F)c1 90.7%, O=C(OCC(=O)N1CCN(c2ccccc2)CC1)c1ccc([N+](=O)[O-])s1 35.3%, O=C(Nc1cc(S(=O)(=O)Nc2ccc(Cl)cc2)ccc1O)c1ccc(F)cc1F 61.9%, c1ccc(CSc2nnc(-c3ccco3)c(-c3ccco3)n2)cc1 57%, O=C(COC(=O)/C=C/c1cccc(Cl)c1)NCc1cccs1 37%, CCC1OC(c2ccc([N+](=O)[O-])cc2)=Nc2ccccc21 (centres undefined) 33.1%, Nc1ccc2nc3c(=O)[nH]c(=S)[nH]c3nc2c1 58.3%, O=C1CSC(=S)N1/N=C/c1ccc(O)c([N+](=O)[O-])c1 38.1%, CC(C)COC(=O)n1c(=O)oc2ccc(S(=O)(=O)N3CCCCC3)cc21 67.9%, Oc1oc(-c2ccccc2Br)nc1/C=N/c1ccccn1 68%, CC(C)(C)c1ccc(/C=C2\Oc3c(ccc(O)c3CN3CCN(CCO)CC3)C2=O)cc1 82%, Cc1cc(C)cc(NC(=O)COC(=O)c2cc(C)oc2C)c1 60.9%, COc1cc(C(=O)NCC2(c3ccccc3)CCCC2)ccc1OC(C)C 174%
